Results with a measured potency or affinity are listed apart. Results filed as inconclusive are left out. Active and inactive are the calls of the source. How the calls were made is not given here.
experiment: OVCAR-3 cell viability loss – plate reader, dry powder samples, PAX8 inhibitor project, dose response (AID 743044); conditions: NIH:OVCAR-3 ovarian cancer cell viability; max activity: at 35 µM, active compounds read low unless noted; series mostly up to 50 µM; activity change, negative = cytotoxicity: at the top concentration

Row | SMILES | max activity
1 | O=C(C[C@H]1CC[C@H]2[C@@H](COC[C@@H](O)CN2S(=O)(=O)c2ccccc2Cl)O1)N1CCC(Cc2ccccc2)CC1 | 32.6% [at 1 µM, active compounds read low] (inactive)
2 | Cc1noc(C)c1NC(=O)Nc1cccc2c1O[C@H](CN(C)Cc1ccc(C(F)(F)F)cc1)[C@H](C)CN([C@@H](C)CO)C2=O | -18.3% (inactive)
3 | C[C@@H]1CN([C@@H](C)CO)C(=O)Cc2cc(NC(=O)Nc3ccc(C(F)(F)F)cc3)ccc2O[C@H]1CN(C)Cc1ccc(Cl)c(Cl)c1 | 9.21% [at 0.26 µM, active compounds read low] (inactive)
4 | C[C@H]1CN([C@@H](C)CO)C(=O)Cc2cc(NC(=O)Nc3ccc(C(F)(F)F)cc3)ccc2O[C@H]1CN(C)C(=O)Nc1ccc(C(F)(F)F)cc1 | 24.3% [at 0.56 µM, active compounds read low] (inactive)
5 | C[C@@H]1CCCCO[C@@H](CN(C)C(=O)C2CCCCC2)[C@H](C)CN([C@H](C)CO)C(=O)c2cc(NC(=O)Nc3ccc(F)cc3)ccc2O1 | -21.5% (inactive)

experiment: toxicity toward immortalized ovarian surface epithelium – cell-based, plate reader, dry powder samples, cytotoxicity control for PAX8 inhibitor project, dose response (AID 743045); conditions: IOSE-T80 ovarian epithelial cells; series mostly up to 35 µM; activity change, negative = cytotoxicity: at the top concentration;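 further: 0% = neutral control median and -100% = positive control median; more negative values mean more cell killing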

Row | SMILES | activity change, negative = cytotoxicity
6 | CC(C)NC(=O)N1Cc2cc(C(=O)NCC(F)(F)F)nc(-c3cccc(-c4cc5ccccc5o4)c3)c2[C@H]1CCO | -1.17% (inactive)
7 | C[C@@H]1CN([C@@H](C)CO)C(=O)c2cc(NC(=O)Nc3cccc4ccccc34)ccc2O[C@@H]1CN(C)Cc1ccc2c(c1)OCO2 | 3.06% (inactive)
8 | C[C@@H]1CN([C@H](C)CO)C(=O)c2cc(NS(=O)(=O)c3ccc(F)cc3)ccc2O[C@@H](C)CCCCO[C@H]1CN(C)Cc1ccccc1 | 6.23% (inactive)
9 | N#C[C@H]1[C@H](c2ccc(C#CC3CCCCC3)cc2)[C@H](CO)N1C(=O)Nc1ccc(F)cc1 | -6.97% [at 30 µM] (inactive)
10 | N#Cc1cccc(-c2ccc3c(c2)[C@@H]2[C@@H](CCN2S(=O)(=O)c2ccc(F)cc2)[C@@H](CO)N3)c1 | 0.96% (inactive)
11 | CCCN(C)C[C@H]1OCCCC[C@@H](C)Oc2ccc(NC(=O)c3ccccc3)cc2C(=O)N([C@H](C)CO)C[C@H]1C | 12.6% (inactive)
12 | C[C@H]1CCCCO[C@H](CN(C)S(=O)(=O)c2ccc(Cl)cc2)[C@@H](C)CN([C@@H](C)CO)C(=O)c2cc(NS(=O)(=O)c3ccc(F)cc3)ccc2O1 | 15.8% (inactive)
13 | C[C@@H]1CCCCO[C@@H](CN(C)Cc2ccc(Cl)c(Cl)c2)[C@H](C)CN([C@@H](C)CO)C(=O)c2cc(NC(=O)Nc3ccccc3)ccc2O1 | -18.2% (inactive)
14 | C[C@@H]1CN([C@H](C)CO)C(=O)c2cc(NS(=O)(=O)c3ccc(Cl)cc3)ccc2O[C@@H](C)CCCCO[C@H]1CN(C)C(=O)C1CCCCC1 | 13.3% (inactive)
15 | C[C@H]1CCCCO[C@@H](CN(C)S(=O)(=O)c2cccs2)[C@@H](C)CN([C@@H](C)CO)C(=O)c2cc(NS(=O)(=O)c3ccc(Cl)cc3)ccc2O1 | 7.26% (inactive)
16 | C[C@@H]1CN([C@H](C)CO)C(=O)c2cc(NC(=O)Nc3ccc(F)cc3)ccc2O[C@@H](C)CCCCO[C@H]1CN(C)S(=O)(=O)c1ccc(F)cc1 | -6.6% (inactive)
17 | C[C@H](CO)N1C[C@H](C)[C@@H](CN(C)Cc2ccc(Cl)c(Cl)c2)OCCCC[C@H](C)Oc2ccc(NC(=O)Nc3ccc(C(F)(F)F)cc3)cc2C1=O | 12.4% (inactive)
18 | CC(C)CC#Cc1ccc([C@@H]2[C@@H](CO)N3CCCCN(S(=O)(=O)c4ccc(F)cc4)C[C@H]23)cc1 | 29.9% (inactive)
19 | Cc1noc(C)c1S(=O)(=O)Nc1ccc2c(c1)C(=O)N([C@@H](C)CO)C[C@H](C)[C@H](CN(C)C(=O)Nc1ccc(C(F)(F)F)cc1)OCCCC[C@H](C)O2 | -11.1% (inactive)
20 | COc1cccc(S(=O)(=O)N2CC[C@@H]3[C@H](CO)Nc4ccc(C5=CCCCC5)cc4[C@@H]32)c1 | 2.94% (inactive)
21 | Cc1noc(C)c1S(=O)(=O)N(C)C[C@H]1OCCCC[C@@H](C)Oc2ccc(NS(=O)(=O)c3ccc(Cl)cc3)cc2C(=O)N([C@@H](C)CO)C[C@H]1C | -8.07% (inactive)
22 | Cc1ccc(S(=O)(=O)N(C)C[C@@H]2OCCCC[C@H](C)Oc3ccc(NS(=O)(=O)c4ccc(Cl)cc4)cc3C(=O)N([C@H](C)CO)C[C@H]2C)cc1 | 10.3% (inactive)
23 | C[C@@H]1CN([C@H](C)CO)C(=O)c2cc(NS(=O)(=O)c3ccc(F)cc3)ccc2O[C@@H](C)CCCCO[C@@H]1CN(C)CC1CCCCC1 | 14.1% (inactive)
24 | C[C@@H]1CN([C@H](C)CO)C(=O)c2c(c3ccccc3n2C)-c2ccccc2CO[C@H]1CN(C)S(=O)(=O)c1cccc(F)c1 | -6.44% (inactive)
25 | C[C@@H]1CN([C@@H](C)CO)C(=O)Cc2cc(NC(=O)Nc3ccc(C(F)(F)F)cc3)ccc2O[C@H]1CN(C)S(=O)(=O)c1ccc(F)cc1 | 18.7% (inactive)

Row | SMILES | activity change, negative = cytotoxicity
26 | O=C(Nc1ccc(F)cc1)N1CCCCN2[C@@H](CO)[C@@H](c3ccc(-c4cccc(F)c4)cc3)[C@@H]2C1 | 8.18% (inactive)
27 | O=C(CN1C(=O)c2ccccc2S1(=O)=O)c1ccccc1Cl | -7.64% [at 50 µM] (inactive)
28 | C[C@H](CO)N1C[C@H](C)[C@H](CN(C)Cc2ccc(Cl)c(Cl)c2)OCCCC[C@H](C)Oc2ccc(NC(=O)Nc3ccccc3)cc2C1=O | -1.43% (inactive)
29 | C[C@@H]1CN([C@@H](C)CO)C(=O)c2cccc(NC(=O)c3ccncc3)c2O[C@@H]1CN(C)S(=O)(=O)c1cccs1 | 3.4% (inactive)
30 | CCSCCc1nnc(NC(=O)Nc2cccc(C(F)(F)F)c2)s1 | -19.9% [at 50 µM] (inactive)
31 | Cc1cccc(S(=O)(=O)N2C[C@@H](O)COC[C@@H]3O[C@@H](CC(=O)Nc4ccc(-c5ccccc5)cc4)CC[C@H]32)c1 | 4.77% (inactive)
32 | C[C@@H]1CCCCO[C@H](CN(C)C)[C@H](C)CN([C@H](C)CO)C(=O)c2cc(NC(=O)Nc3cccc4ccccc34)ccc2O1 | 0.799% (inactive)
33 | COc1ccc(S(=O)(=O)Nc2ccc3c(c2)CC(=O)N([C@H](C)CO)C[C@H](C)[C@@H](CN(C)Cc2ccc(-c4ccccc4)cc2)O3)cc1 | 2.94% (inactive)
34 | C[C@H]1CCCCO[C@@H](CN(C)C(=O)Nc2ccc(C(F)(F)F)cc2)[C@@H](C)CN([C@@H](C)CO)C(=O)c2cc(NS(=O)(=O)c3cn(C)cn3)ccc2O1 | -0.321% (inactive)
35 | Cc1ccc(S(=O)(=O)Nc2ccc3c(c2)C(=O)N([C@@H](C)CO)C[C@@H](C)[C@H](CN(C)S(=O)(=O)c2ccc(Cl)cc2)OCCCC[C@@H](C)O3)cc1 | 17.6% (inactive)
36 | Cc1ccc(S(=O)(=O)Nc2ccc3c(c2)C(=O)N([C@H](C)CO)C[C@H](C)[C@@H](CN(C)S(=O)(=O)c2cccs2)OCCCC[C@H](C)O3)cc1 | 23.3% (inactive)
37 | C[C@H](CO)N1C[C@H](C)[C@@H](CN(C)Cc2ccc(Cl)c(Cl)c2)OCCCC[C@H](C)Oc2ccc(NS(=O)(=O)c3ccccc3)cc2C1=O | -7.34% (inactive)
38 | C[C@@H]1CCCCO[C@@H](CN(C)C(=O)Cc2ccccc2)[C@@H](C)CN([C@@H](C)CO)C(=O)c2cc(NC(=O)Nc3ccc(C(F)(F)F)cc3)ccc2O1 | 16.9% (inactive)
39 | O=C(C[C@H]1CC[C@H]2[C@@H](COC[C@@H](O)CN2S(=O)(=O)c2ccccc2Cl)O1)N1CCC(Cc2ccccc2)CC1 | 5.05% (inactive)
40 | C[C@@H]1CCCCO[C@@H](CN(C)C(=O)NC2CCCCC2)[C@H](C)CN([C@@H](C)CO)C(=O)c2cc(NC(=O)Nc3ccc(C(F)(F)F)cc3)ccc2O1 | -0.218% (inactive)
41 | Cc1noc(C)c1NC(=O)Nc1cccc2c1O[C@H](CN(C)Cc1ccc(C(F)(F)F)cc1)[C@H](C)CN([C@@H](C)CO)C2=O | 13% (inactive)
42 | C[C@@H]1CN([C@H](C)CO)S(=O)(=O)c2ccc(C#Cc3cccc(F)c3)cc2O[C@@H]1CN(C)C(=O)NC1CCCCC1 | 12.8% (inactive)
43 | C[C@@H]1CN([C@@H](C)CO)C(=O)Cc2cc(NC(=O)Nc3ccc(C(F)(F)F)cc3)ccc2O[C@H]1CN(C)Cc1ccc(Cl)c(Cl)c1 | -1.08% (inactive)
44 | C[C@H]1CN([C@@H](C)CO)C(=O)Cc2cc(NC(=O)Nc3ccc(C(F)(F)F)cc3)ccc2O[C@H]1CN(C)C(=O)Nc1ccc(C(F)(F)F)cc1 | 1.89% (inactive)
45 | C[C@@H]1CCCCO[C@@H](CN(C)C(=O)C2CCCCC2)[C@H](C)CN([C@H](C)CO)C(=O)c2cc(NC(=O)Nc3ccc(F)cc3)ccc2O1 | 7.9% (inactive)

From PubChem BioAssay
